Test results: PubChem BioAssay AID1159580 (chemical genetic matrix, 2015)
Out of some 5,500 compounds screened, about 2,000 (36%) were called active. Not shown: some 18% with an inconclusive outcome. The list shows a part of the results. A number with no mark means an inactive call. Rule as the data show it: active = normalized growth mostly below about 0.91 (no sharp cut-off); inconclusive = no clear call, values can overlap the other calls; inactive = mostly above about 0.92.

Experiment: chemical genetic growth profiling, strain panel (AID 1159580);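 also: tested at 20 µM; growth read once vehicle control cultures reached saturation at 30 °C; 1 = growth at the plate median or of vehicle wells; lower values mean less growth of the strain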
Conditions: S. cerevisiae deletion strains, growth OD
[1] = locus YAL013W, strain DEP1, active compounds read low
[2] = locus YMR263W, strain SAP30, active compounds read low
[3] = locus YPL055C, strain LGE1, active compounds read low
[4] = locus YPL241C, strain CIN2, active compounds read low
[5] = locus YDL101C, strain DUN1, active compounds read low
[6] = locus YHR030C, strain SLT2, active compounds read low

SMILES: CC[C@H]1CN2CCc3cc(OC)c(OC)cc3[C@@H]2C[C@@H]1C[C@H]1NCCc2cc(OC)c(OC)cc21
- normalized growth [1]: 1.01
- normalized growth (locus YAL040C, strain CLN3, active compounds read low): 0.999
- normalized growth (locus YCL061C, strain MRC1 (second series), active compounds read low): 0.995
- normalized growth (locus YDR363W, strain ESC2, active compounds read low): 0.999
- normalized growth (locus YER002W, strain NOP16, active compounds read low): 1
- normalized growth (locus YGR229C, strain SMI1, active compounds read low): 0.994
- normalized growth [2]: 1.01
- normalized growth (locus YMR307W, strain GAS1, active compounds read low): 1.01
- normalized growth (locus YNL128W, strain TEP1, active compounds read low): 0.999
- normalized growth (locus YNL175C, strain NOP13, active compounds read low): 1.03
- normalized growth (locus YNL197C, strain WHI3, active compounds read low): 1.02
- normalized growth (locus YNL224C, strain SQS1, active compounds read low): 1.02
- normalized growth (locus YOR083W, strain WHI5 (second series), active compounds read low): 1.02
- normalized growth [3]: 1.02
- normalized growth [4]: 1

SMILES: O=C(Nc1cc(C(F)(F)F)cc(C(F)(F)F)c1)C(Sc1ccccn1)c1ccccc1 (configuration not stated)
- normalized growth [1]: 0.998
- normalized growth (locus YBR229C, strain ROT2, active compounds read low): 0.983
- normalized growth [5]: 0.987
- normalized growth (locus YDL134C, strain PPH21, active compounds read low): 0.979
- normalized growth (locus YDR150W, strain NUM1, active compounds read low): 1
- normalized growth (locus YEL061C, strain CIN8, active compounds read low): 0.988
- normalized growth (locus YGR078C, strain PAC10, active compounds read low): 0.989
- normalized growth [6]: 0.982
- normalized growth (locus YHR087W, strain rtc3, active compounds read low): 0.973
- normalized growth (locus YJR043C, strain POL32, active compounds read low): 0.995
- normalized growth (locus YJR075W, strain HOC1, active compounds read low): 1.01
- normalized growth (locus YLR039C, strain RIC1, active compounds read low): 0.944
- normalized growth (locus YLR058C, strain SHM2 (second series), active compounds read low): 0.978
- normalized growth (locus YLR085C, strain ARP6, active compounds read low): 1.02
- normalized growth (locus YLR262C, strain YPT6, active compounds read low): 0.962
- normalized growth (locus YML094W, strain GIM5, active compounds read low): 0.953
- normalized growth (locus YMR219W, strain ESC1, active compounds read low): 0.99
- normalized growth [2]: 1.03
- normalized growth (locus YNL153C, strain GIM3, active compounds read low): 1.01
- normalized growth (locus YNL298W, strain CLA4 (second series), active compounds read low): 1.01
- normalized growth (locus YNL322C, strain KRE1, active compounds read low): 0.991
- normalized growth (locus YNR030W, strain Alg12, active compounds read low): 0.997
- normalized growth (locus YOL006C, strain TOP1, active compounds read low): 0.997
- normalized growth [3]: 1.03
- normalized growth [4]: 0.98
- normalized growth (locus YPR135W, strain CTF4, active compounds read low): 0.959

SMILES: O=C(Nc1ccccn1)c1cc(-c2ccccc2)c(C(F)(F)F)s1
- normalized growth (locus YAR019C, strain CDC15, active compounds read low): 0.954
- normalized growth (locus YBL105C, strain PKC1, active compounds read low): 0.94
- normalized growth (locus YBR135W, strain CKS1, active compounds read low): 0.947
- normalized growth (locus YBR136W, strain MEC1, active compounds read low): 0.953
- normalized growth (locus YBR160W, strain CDC28, active compounds read low): 0.939
- normalized growth (locus YDL017W, strain CDC7, active compounds read low): 0.945
- normalized growth (locus YDL028C, strain MPS1, active compounds read low): 0.95
- normalized growth [5]: 0.944
- normalized growth (locus YDL108W, strain KIN28, active compounds read low): 0.962
- normalized growth (locus YDL132W, strain cdc53, active compounds read low): 0.942
- normalized growth (locus YDL214C, strain PRR2, active compounds read low): 0.897
- normalized growth (locus YDR052C, strain DBF4, active compounds read low): 0.955
- normalized growth (locus YDR054C, strain cdc34, active compounds read low): 0.947
- normalized growth (locus YDR226W, strain ADK1, active compounds read low): 0.965
- normalized growth (locus YDR477W, strain SNF1, active compounds read low): 0.969
- normalized growth (locus YER123W, strain YCK3, active compounds read low): 0.967
- normalized growth (locus YER133W, strain GLC7, active compounds read low): 0.961
- normalized growth (locus YFL009W, strain cdc4, active compounds read low): 0.955
- normalized growth (locus YFL029C, strain CAK1, active compounds read low): 0.939
- normalized growth (locus YFR003C, strain YPI1, active compounds read low): 0.95
- normalized growth (locus YFR019W, strain FAB1, active compounds read low): 0.953
- normalized growth (locus YFR028C, strain CDC14, active compounds read low): 0.959
- normalized growth (locus YGR040W, strain KSS1, active compounds read low): 0.96
- normalized growth (locus YGR052W, strain FMP48, active compounds read low): 0.971
- normalized growth (locus YGR092W, strain DBF2, active compounds read low): 0.902
- normalized growth [6]: 0.816 (active)
- normalized growth (locus YHR079C, strain IRE1, active compounds read low): 0.877
- normalized growth (locus YHR082C, strain KSP1, active compounds read low): 0.918
- normalized growth (locus YHR205W, strain SCH9, active compounds read low): 0.836
- normalized growth (locus YIL147C, strain SLN1, active compounds read low): 0.949
- normalized growth (locus YJL095W, strain BCK1, active compounds read low): 0.916
- normalized growth (locus YJL128C, strain PBS2, active compounds read low): 0.909
- normalized growth (locus YJL157C, strain FAR1, active compounds read low): 0.948
- normalized growth (locus YJR016C, strain ILV3, active compounds read low): 0.951
- normalized growth (locus YJR066W, strain TOR1 (second series), active compounds read low): 1
- normalized growth (locus YJR066W, strain TOR1, active compounds read low): 0.897
- normalized growth (locus YKL048C, strain ELM1, active compounds read low): 0.948
- normalized growth (locus YKL067W, strain YNK1, active compounds read low): 0.928
- normalized growth (locus YKL101W, strain HSL1, active compounds read low): 0.929
- normalized growth (locus YKL193C, strain SDS22, active compounds read low): 0.929
- normalized growth (locus YKL203C, strain TOR2, active compounds read low): 1.01
- normalized growth (locus YLR113W, strain HOG1, active compounds read low): 0.77 (active)
- normalized growth (locus YLR133W, strain CKI1, active compounds read low): 0.941
- normalized growth (locus YLR403W, strain SFP1, active compounds read low): 0.97
- normalized growth (locus YML070W, strain DAK1, active compounds read low): 0.924
- normalized growth (locus YMR001C, strain CDC5, active compounds read low): 0.921
- normalized growth (locus YMR205C, strain PFK2 (second series), active compounds read low): 0.934
- normalized growth (locus YMR277W, strain FCP1, active compounds read low): 0.928
- normalized growth (locus YNL006W, strain LST8, active compounds read low): 0.94
- normalized growth (locus YNL020C, strain ARK1, active compounds read low): 0.931
- normalized growth (locus YNL161W, strain CBK1, active compounds read low): 0.934
- normalized growth (locus YNL183C, strain NPR1, active compounds read low): 0.887
- normalized growth (locus YNL207W, strain RIO2, active compounds read low): 0.935
- normalized growth (locus YNL222W, strain SSU72, active compounds read low): 0.941
- normalized growth (locus YNL307C, strain MCK1 (second series), active compounds read low): 0.897
- normalized growth (locus YOL078W, strain AVO1, active compounds read low): 0.934
- normalized growth (locus YOL136C, strain PFK27, active compounds read low): 0.893
- normalized growth (locus YOR061W, strain CKA2, active compounds read low): 0.95
- normalized growth (locus YOR119C, strain RIO1, active compounds read low): 0.945
- normalized growth (locus YOR231W, strain MKK1, active compounds read low): 0.876
- normalized growth (locus YOR329C, strain SCD5, active compounds read low): 0.935
- normalized growth (locus YPL031C, strain PHO85, active compounds read low): 0.954
- normalized growth (locus YPL153C, strain RAD53, active compounds read low): 0.963
- normalized growth (locus YPL204W, strain HRR25, active compounds read low): 0.945
- normalized growth (locus YPL209C, strain IPL1, active compounds read low): 0.938
- normalized growth (locus YPL256C, strain CLN2, active compounds read low): 0.806 (active)
- normalized growth (locus YPR025C, strain CCL1, active compounds read low): 0.942
- normalized growth (locus YPR106W, strain ISR1, active compounds read low): 0.936
- normalized growth (locus YPR111W, strain DBF20, active compounds read low): 0.975
- normalized growth (strain NNK1, active compounds read low): 0.919
- normalized growth (strain TSCII, active compounds read low): 0.938
